# High-throughput results from PubChem.
# Compounds with a hit are over-represented: about 21% of the library has one in this group of screens.
# Pf growth 48h = Primary qHTS for delayed death inhibitors of the malarial parasite plastid, 48 hour incubation; 5.9% of 310,000 active; Potency, µM (titrated, usually from 28.7 µM), actives largely listed as inhibitors; P. falciparum luciferase growth in erythrocytes, 48 h
#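 Luciferase-expressing P. falciparum in infected erythrocytes (2% hematocrit, 0.1% parasitemia final) in RPMI 1640/0.5% Albumax were exposed to compound for 48 hours at 37 C, 5% CO2; growth read as luminescence.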
# Shiga inhibitor = A qHTS for Small Molecule Inhibitors of Shiga Toxin | Vero cells, Shiga toxin protein synthesis inhibition reporter | inhibition, % at 38.7 µM | 9.2% of 290,000 active | AID 2315, 2010; in the data active = inhibition mostly above about 28%, no sharp cut-off; inactive = mostly below about 43%
# Pf growth 96h = Primary qHTS for delayed death inhibitors of the malarial parasite plastid, 96 hour incubation | 6.9% of 320,000 active | P. falciparum luciferase reporter growth, 96 h | Potency, µM (titrated, usually from 28.7 µM), most hits filed as inhibitors | AID 504834, 2011
#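 Two parasite generations (96 h, 37 C, 5% CO2) of compound exposure in infected erythrocytes (0.05% parasitemia, 2% hematocrit). Luciferase-reporter P. falciparum; decreased luminescence indicates inhibited growth, aimed at apicoplast-acting delayed death.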
# Cycloheximide cs = Cycloheximide Counterscreen for Small Molecule Inhibitors of Shiga Toxin | 12% of 300,000 active | cell reporter, cycloheximide protein synthesis inhibition counterscreen | max response, % | AID 2314, 2010; in the data active = max response mostly above about 13%, no sharp cut-off; inactive = mostly below about 14%; note: read at 38.3 µM for the half of the compounds with a filed dose
# Numbers stand for hits; n = inactive; u = inconclusive; x = no result given; ! = not active in a repeat. Unless noted, calls come from the whole dose curve; as a rule, active = well fitted inhibition curve with a large enough effect; inconclusive = small, poorly fitted or top-dose-only effect, or another doubt; inactive = no such curve, though single readings can be large or run the other way.
SMILES,Pf growth 48h,Shiga inhibitor,Pf growth 96h,Cycloheximide cs
CC(C)c1ccc(N(CC(=O)NC2CCCC2)C(=O)CCC(=O)Nc2ccccn2)cc1,n,n,n,n
CCn1c(=O)cc(SCC(=O)NCc2ccc(C)cc2)c2ccccc21,n,n,n,n
COc1ccccc1-c1oc2ccccc2c1C#CC1(N)CCCCC1,8.3µM,x,3.3µM,x
CCCNC(=S)NCCN1CCCCC1,n,n,n,n
COC(=O)N1C(=O)[C@](c2ccccc2)(C2CCCCC2)N1C(=O)OC,n,n,n,n
Cn1c(=O)cc(Nc2ccccc2)c2c(=O)n(-c3ccccc3)c(=O)n(-c3ccccc3)c21,6.6µM,n,4.7µM,n
Clc1cccc(CSc2nc3ccncc3[nH]2)c1,x,n,u,n
CN1CCCN(CC(O)COCc2cccs2)CC1 (stereo not drawn),n,n,n,n
Cc1sc2c(c1C)C(=O)NC(c1cccc(O)c1)N2 (stereo not drawn),n,n,u,27
COc1ccc(NC(=O)[C@H](CCS(C)(=O)=O)N2Cc3ccccc3C2=O)c(OC)c1,x,n,9.3µM,n
CC(=O)Nc1ccc2c(c1)OCCOCCOc1cc(NC(C)=O)ccc1OCCO2,u,n,u,n
O=C(Cc1ccccc1)OCc1ccccc1,n,x,n,x
Cc1ccc(O)c(CNc2ccc(S(=O)(=O)Nc3nccs3)cc2)c1,n,n,n,n
COC(=O)c1sc(N)c(C(=O)OC)c1Cn1ncc(Cl)c(Cl)c1=O,13.1µM,n,8.28µM,n
O=C(N/N=C/c1ccc([N+](=O)[O-])cc1)c1cccs1,n,n,n,34
CCOC(=O)c1sc(=S)n(CC)c1NC(=O)c1ccccc1,n,n,n,n
O=C(C1=C[C@H](c2ccc(C(F)(F)F)cc2)C[C@H](OCCCCO)O1)N1CCN(Cc2ccc3c(c2)OCO3)CC1,5.9µM,n,3.7µM,n
O=C(NNc1ncnc2c1cnn2-c1ccccc1)c1cccs1,n,n,u,n
COc1ccc(-c2cc(C)nc3c(-c4ccccc4)cnn23)cc1,n,90,n,41
CCOC(=O)/C(=N\Nc1cc(C(F)(F)F)ccc1Cl)N(CC)CC,x,n,n,n
Fc1ccccc1/C=N/N1CCN(Cc2ccccc2Cl)CC1,n,x,n,19.1
N#Cc1ccc(C(=O)NCC(c2ccco2)N2CCCCC2)cc1 (stereo not drawn),x,n,10.4µM,n
O=C(Nc1ccncc1)Nc1cccc(Cl)c1Cl,u,n,n,n
Oc1cccc(NC(=S)Nc2cccnc2)c1,n,n,n,n
CCOc1ccc(/C(O)=C2/C(=O)C(=O)N(CCOCCO)C2c2ccccn2)cc1 (stereo not drawn),n,57.5,n,38.6
SMILES,Pf growth 48h,Shiga inhibitor,Pf growth 96h,Cycloheximide cs
COc1ccc(CCNC(=O)c2c([S-])n(-c3ccc(C)cc3)c3cccc[n+]23)cc1,u,n,10µM,n
CCOC(=O)C1CCN(C(=O)c2cc(C)n(C(C)(C)C)n2)CC1,n,n,n,n
O=C(NCc1nc2ccccc2[nH]1)C1=C[C@H](C2CC2)C[C@H](OCc2ccc(CO)cc2)O1,u,n,u,n
COC(=O)c1ccccc1NC(=S)NC(=O)C1CC1,x,n,n,n
O=C(c1ccco1)N1CCN(Cc2nnc(-c3ccccc3)o2)CC1,n,n,n,n
COc1ccc(CCNC(=S)NC2CCN(Cc3ccccc3)CC2)cc1OC,u,n,u,n
COc1cc(/C=C/C(=O)OCC(=O)Nc2ccc([N+](=O)[O-])cc2)ccc1O,u,n,u,n
COc1cccc(/C=C/C(=O)Nc2ccc(C(=O)Nc3cccc(S(N)(=O)=O)c3)cc2)c1OC,n,n,n,n
Cc1ccc(SCC(=O)NCCc2ccccc2)cc1,n,n,u,14
COc1cc(C(=O)NCCNc2nc3ccc(C)cc3cc2C#N)cc(OC)c1OC,n,n,u,n
NCC(=O)N[C@@H](CCCN=C(N)N)C(=O)NCC(=O)N[C@@H](CC(=O)O)C(=O)N[C@@H](CO)C(=O)O,x,n,x,n
O=C(CSc1nnc(-c2cccs2)o1)c1cccs1,n,88,n,93
COc1ccccc1C(=O)NC(=O)COC(=O)CCOc1cc(C)ccc1C,u,n,u,n
Nc1c(Cl)ncnc1N/N=C/c1ccnc2ccccc12,n,n,n,n
Cc1cccc(-n2nc(CC#N)c(C#N)c2N)c1,n,n,n,n
CC(C)(C)OC(=O)NCCCC[C@@H](C(=O)N1CCN(C(=O)OC(C)(C)C)CC1)n1cc(CCC(=O)O)nn1,n,n,n,n
CS(=O)(=O)c1ccc(Cl)c(NC(=O)Cc2c(F)cccc2Cl)c1,n,n,n,n
Cc1cc(S(=O)(=O)NCc2ccccc2)ccc1OCC(=O)NCc1ccccn1,n,n,9.3µM,n
COc1ccc([C@@H]2[C@@H]3C(=O)N(C(C)(C)C)C(=O)[C@@H]3[C@]3(Cc4ccccc4)C(=O)N(c4ccc(C(F)(F)F)cc4)C(=O)N23)cc1,u,n,5.9µM,n
O=C(Nc1ccc(C(=O)NCCCN2CCN(c3ccc(F)cc3)CC2)cc1)C1=CSCCO1,u,n,12µM,n
Cc1nn(Cc2c(Cl)cccc2Cl)c(C)c1NC(=O)c1cc(C(C)C)on1,x,n,9.3µM,n
CCCCn1c(O)c(C(C)=NCc2ccc(F)cc2)c(=O)[nH]c1=O,n,n,6.57µM,n
COc1ccc(-c2nc(C#N)c(NCC3CCCO3)o2)cc1 (stereo not drawn),n,72.6,x,25.4
Fc1cccc(-c2cc3nc4c(c(N5CCOCC5)n3n2)CCCC4)c1,8.3µM,48,u,52
COc1ccc(-n2cnnc2SCc2csc(-c3ccccc3)n2)cc1,n,n,u,n
SMILES,Pf growth 48h,Shiga inhibitor,Pf growth 96h,Cycloheximide cs
O=C(CSc1nnc(-c2ccncc2)n1CCc1ccccc1)NCc1ccccc1,u,n,u,n
C[C@@H]1[C@H]2[C@@H](O[C@@H]3O[C@H](CO)[C@@H](O)[C@H](O)[C@H]3O)OC=C(C(=O)O)[C@H]2C[C@@H]1O,n,x,n,x
O=C(CSc1ccccc1)NCCc1ccc(F)cc1,n,x,3.3µM,29
Cc1nn(CC(=O)N/N=C/c2cccs2)c(C)c1[N+](=O)[O-],n,n,n,n
CCOc1ncccc1C(=O)Nc1nc(SC)ns1,n,66,n,28
COc1ccc(NC(=O)C(=O)N/N=C/c2cc(C)n(-c3cccc(Cl)c3Cl)c2C)c(OC)c1,u,n,x,n
CC1CCN(CC(=O)Nc2ccc(C(=O)N3CCCCC3)cc2)CC1,n,n,3.3µM,n
COc1ccccc1OCCCC(=O)Nc1nccs1,n,89.3,n,51.7
O=C(CCCc1ccccc1)NCc1ccccc1Cl,n,x,n,18.0
CC1Cc2ccccc2N1CC(=O)NC(=O)NCc1ccccc1 (stereo not drawn),n,n,n,n
COc1ccc(NC(=O)c2ccc(Br)o2)c([N+](=O)[O-])c1,n,n,n,19
CCC(C)(C)C1CCc2[nH]nc(C(=O)NCCNC(=O)OC(C)(C)C)c2C1 (stereo not drawn),u,x,n,x
Cc1ccc(N=c2sc(C)c(C)n2C)cc1,n,80,n,70
